Measurements reported in ChEMBL document CHEMBL4513216, “Probing the Open Global Health Chemical Diversity Library for Multistage-Active Starting Points for Next-Generation Antimalarials” (ACS Infect Dis, 2020).
Out of some 65,000 compounds screened, about 2,100 (3.2%) showed an effect of 50% or more. The median lay at about -52%. Many of the other results were omitted from the sample, so strong results are more common in it than they were.

These compounds were tested on Plasmodium falciparum (assay: Screen against P. falciparum Asexual Blood Stage (ABS), at 5uM). Details: tested at 5 uM.
Format: functional, Dd2

Compound	INHIBITION [%]
CN(Cc1ccc(-n2cccn2)cc1)c1nc(N)nc2c1CCNCC2	58.4
COCC(=O)N1C[C@H]2CCC[C@@]2(COC)C1	-47.2
Cc1cccc(C)c1Oc1ncccc1CNC(=O)C1COC(=O)N1 (configuration not stated)	-180
CC(C)c1nc(N2CCC(N3CCCCCC3)CC2)c2cnn(C)c2n1	51.9
CC(=O)N[C@@H]1CN(C2CCN(c3ccccc3F)CC2)C[C@H]1C(C)C	-24.8
COc1ccc(CNc2cnn(C)c(=O)c2Cl)cc1	-21.1
Cc1cc(C2NC(=O)CN2Cc2ccc(Br)cc2)cc(C)c1O (configuration not stated)	-78.2
Cc1ccccc1C(=O)N1Cc2c(Cn3ccnc3)nn(C)c2C1	-35.3
CN(C)C(=O)CN1CCCC(c2cncc(-c3cccc(Cl)c3)n2)C1 (configuration not stated)	49.6
Cc1cccc(Cn2cc(Br)c(NS(C)(=O)=O)n2)c1	-96.25
CS(=O)(=O)N1CCC(c2nc3ccc(-c4cccc(F)c4)cn3n2)CC1	-44.9
O=C(NC1CCCN(CCCc2ccccc2)C1)c1ccncc1 (configuration not stated)	-29.1
COc1ccc(CNCCc2cc(F)cc3c2OCOC3)c(OC)c1	55.4
CCOCc1ccc(CNC2=NCCCN2)cc1	55.7
c1cnnc(N2CCCC2CNCc2cscn2)c1 (configuration not stated)	35.8
CCCC1(CNCc2ncc[nH]2)CCC1	26.4
Cc1cccc(CN2CCCC3(CCN(CC4CCCO4)CC3)C2)n1 (configuration not stated)	45.2
CCCc1noc(CCCC(=O)N2CCCC2c2cnn(C)c2)n1 (configuration not stated)	-37
CN(Cc1ccncc1)CC1CCCN(CCc2ccc(Cl)cc2)C1 (configuration not stated)	-23.8
Cc1nn(C)cc1-c1cc(C(F)(F)F)nn1CCC#N	-167
c1nc(NCc2cc3n(n2)CCN(C2CCCCC2)C3)c2nc[nH]c2n1	-10.3
Cn1cc(C[C@H]2[C@H](N3CCOCC3)CCN2c2ncc(F)cn2)cn1	-63.8

Compound	INHIBITION [%]
CC(O)CN1CCN(Cc2csc(-c3ncccn3)n2)CC1 (configuration not stated)	-107
CCOCC(O)CN1CCN(C(=O)c2ccc(N(C)C)nc2)CC1 (configuration not stated)	-72.5
c1ccc(-c2nc(CN3CCCCC3Cn3cncn3)co2)cc1 (configuration not stated)	-87.1
Cc1cc(C)n(CC(C)NC(=O)C2(c3ccc(F)cc3)CC2)n1 (configuration not stated)	-44.3
Nc1nccnc1CC1CCCN(Cc2cccc3[nH]ccc23)C1 (configuration not stated)	19.4
O=C(c1cscn1)N1CCC2(CCN(S(=O)(=O)c3ccccc3)C2)C1 (configuration not stated)	-20.8
c1ccc(COc2cccc(CNC3CCc4ncnn4C3)c2)cc1 (configuration not stated)	24.8
Cc1nc(C)n(CC2CCCN2Cc2cn3ccsc3n2)n1 (configuration not stated)	-20.5
CN(C)C(=O)CN1C(=O)CCC12CCN(Cc1cccs1)CC2	-98
O=C1CC[C@H]2CN(Cc3cccnc3)CC[C@H]2N1CCc1c[nH]cn1	-154
O=C([C@@H]1C[C@@H]2CCN(CCc3ccccc3)C[C@H]2O1)N1CCCC1	-35
O=C(c1ccc2c(c1)CCCC2)N1CCN(c2cnccn2)CC1	45
Cc1nn(C)c2nc(N(CCN(C)C)C3CCCC3)sc12	-9.31
Cc1cccc(CN2CCCC2c2cncc(Nc3nncs3)n2)c1 (configuration not stated)	52.5
Cc1ccc(CN2CC[C@@H](O)[C@@H]2Cc2ccccc2)o1	51.6
COc1cccc(CN2CCCC(Nc3cccc(F)c3)C2)c1O (configuration not stated)	67.3
COCC(=O)N1C[C@@H]2CCCO[C@@H]2[C@H](N(C)Cc2ccco2)C1	-22.6
COc1ccc(C(=O)NCC(c2cccn2C)N2CCN(C)CC2)cc1 (configuration not stated)	-35
Cc1cc(N(C)CCN(C)C2CCCC2)n2nc(C)cc2n1	55.7
CN(CC1CCCCC1)C(=O)c1ccc(-n2ncc(C#N)c2N)cc1	-48.5
COc1ccccc1COCC(O)CN(C)Cc1cccc(Cl)c1 (configuration not stated)	-93.4
CC(C#N)CSc1ccccc1NCC(=O)Nc1ccccc1 (configuration not stated)	-67.8

Compound	INHIBITION [%]
COC[C@H]1CCC[C@]12CN(CCc1ccccc1)CCO2	-30.9
Cc1ccc(C(=O)N2C[C@@H]3[C@@H](C2)OCC(=O)N3Cc2cccnc2)o1	-84.3
CC(C)Oc1ccccc1-c1cc(CN)ccc1F	60.3
c1ncn(CC2CCCN(Cc3nnc(C4CC4)o3)C2)n1 (configuration not stated)	-49
CN1CC(=O)N(c2cccc(F)c2)CC12CCN(Cc1nccs1)C2 (configuration not stated)	-71.1
CCN1CCC(CNC(=O)C2(c3cccc(C)c3)CC2)C1 (configuration not stated)	0.0435
CC(=O)NCc1nnc2n1CCN(Cc1cccs1)C2	-56.1
COCc1cccc(CNC(=O)CN2CCCC2c2noc(C)n2)c1 (configuration not stated)	-27.1
O=C(NCC(F)F)c1ccc(S(=O)(=O)NCCc2ccncc2)cc1	16.5
COc1ccc2c(c1)sc(=NC(=O)CSCC(=O)Nc1nccs1)n2C	-52.2
N#Cc1cccnc1NCCc1cc(F)cc2c1OCOC2	-127
O=C(NCCN1CCC(c2cccs2)CC1)c1ccc(F)cc1Cl	-19.5
COCc1noc(CN2CCCCC2CCc2cccs2)n1 (configuration not stated)	-172
CN(C)Cc1cc(C2CCCN(S(=O)(=O)c3cccc(Cl)c3)C2)nn1C (configuration not stated)	56.5
COc1cc2nc(NCc3cc(C)on3)nc(N)c2cc1OC	61.4
COc1ccccc1S(=O)(=O)N1CCC2(CC1)[C@H](O)C[C@@H]2O	-62.3
COCCc1noc(CN2CCc3nn(C(C)C)c(=O)cc3C2)n1	-60.6
CNC(=O)c1cc(NC(=O)NCC2CCS(=O)(=O)C2)ccc1OC (configuration not stated)	-116
Cc1cnn(CC2CN(CC(=O)Nc3cccnc3)CCO2)c1 (configuration not stated)	-66
CCN1CCCC(O)(CN(C)Cc2c(C)nn(C)c2C)C1 (configuration not stated)	-105
Cc1nc(CN2CCc3nc(NC(C)C)nc(C)c3C2)cs1	-19.1
O=C(c1ccc(=O)[nH]n1)N1CCCC1C1CCCC1 (configuration not stated)	-148

Compound	INHIBITION [%]
CCC(=O)N1CCCC1c1nc(N(C)C)ncc1-c1ccc(Cl)cc1 (configuration not stated)	19.6
O=C1NCCCC12CCN(Cc1ccc(-c3ccccc3)s1)C2 (configuration not stated)	-138
CCc1noc(CN(CC)C(=O)C2CC(=O)N(Cc3ccncc3)C2)n1 (configuration not stated)	-125
CC(C)(C)c1n[nH]cc1CNCC1CCN(C2CC2)C1 (configuration not stated)	52.2
COc1cccc(CN2CCCCCC2c2cccc(F)c2)c1O (configuration not stated)	57.6
Cc1cccc(CN2C[C@@H](CN3CCCN(C)CC3)[C@@H](CO)C2)n1	-29.5
C/C=C(\C)CN1C[C@H](NC(=O)CCOC)[C@@H](c2ccc(C)o2)C1	-33.1
CCN1CCN2CCCN(S(=O)(=O)c3cccc(F)c3)C2C1=O (configuration not stated)	24.6
COc1cc(NC2CCS(=O)(=O)CC2)ncn1	-119
CCOc1c(Cl)cccc1NCc1cc(C)on1	-51.8
Cc1cccn2cc(C(=O)N3CCCN(CC4CC4)C(C(C)C)C3)nc12 (configuration not stated)	-26.5
COc1ccc(CNCCC(=O)N2CCc3sccc3C2)cc1O	36.4
CCC[C@@H]1CN(C(=O)c2conc2-c2ccccc2)C[C@H]1N(C)C	52.8
Cc1nccc(NCc2cncc3c2CCN(S(C)(=O)=O)C3)n1	-102
Cc1ccc(CN(Cc2cccnc2)C2CC(C)(C)NC(C)(C)C2)s1	69.6
COc1ccccc1C(=O)N1CCOCC1c1c(C)n[nH]c1C (configuration not stated)	57.5
CC(=O)N1CCC(c2ccnc(Nc3cncnc3)n2)CC1	-18.6
Cn1c(=O)c2c(n3ncnc13)NC(=O)CC2c1cccc(Br)c1 (configuration not stated)	-61.2
O=C(CCc1ccsc1)NCC1CCN(Cc2cccs2)CC1	59.5
Cc1nn(CCO)c(C)c1CNC1CCC(C)(C)c2ccccc21 (configuration not stated)	69.2
Cc1nc(CN2CC[C@@H]3[C@@H](CCC(=O)N3CCc3c[nH]cn3)C2)co1	-58.8
CCCC(=O)N(CCCN1CCOCC1)c1nc2c(Cl)cccc2s1	-1.93

Compound	INHIBITION [%]
O=C(NCc1cn2c(n1)CN(CC1CCOCC1)CC2)C1CCC1	-14.2
Cc1ncnc2c1CCN(C(=O)N(C)C)CC2	-100
O=C(C1CCCCC1)N1CCC2(CCCN2CC2CC2)CC1	-19.9
CCS(=O)(=O)CC(=O)NCC1(c2c(F)cccc2F)CCCC1	-90.7
Cn1ccnc1CN1CCCN(C(=O)COC2CCCCC2)CC1	-46.8
O=C(NCC1CC1)[C@H]1C[C@H]2OCC[C@H]2N(CCc2ccccc2)C1	-62.8
O=C(O)[C@@H]1CN(C(=O)c2ccc3[nH]nnc3c2)C[C@H]1c1ccccc1	-123
Cc1nccn1-c1cccc(C2CCCN(C3CCCCC3)C2)n1 (configuration not stated)	44.3
Cc1ccc(CNC2CCN(CCc3ccncc3)CC2)s1	-1.43
COCCCC1CCCN(Cc2c(C)ccc3ncccc23)C1 (configuration not stated)	37.2
CCC(=O)N1CCN(c2ncnc3c(C)nn(C)c23)CC1	-52.3
O=C1CCCN1Cc1ncn2c1CN(C(=O)N1CCCC1)CCC2	-29.5
COc1ccc(Cl)cc1NCc1cc(C)on1	-142
CN1CCN(C(=O)[C@H]2CC[C@@H]3[C@@H](CCN3Cc3ccsc3)O2)CC1	-1.36
CN(C)S(=O)(=O)N1CC[C@]2(O)CCN(CCc3cccc(F)c3)C[C@@H]2C1	53.4
CC(=O)c1c(C)nn(CC(=O)Nc2ccc(Br)cc2)c1C	66.7
COC(=O)CCN1CCCC1c1cccc2c1OCCO2 (configuration not stated)	-42.1
CC(CNC(=O)c1ccc(Cl)cc1F)N1CCN(C)CC1 (configuration not stated)	64.1
Cc1ccc(CNCc2ccc(N3CCC(CO)CC3)nc2)c(C)c1	-47.4
